Measured values published in PubChem BioAssay (NCATS).
Unmarked numbers belong to inactive results. Inconclusive results are not listed. A call without a number means that no potency is given here. Activity calls are given as the source filed them. The call rests on the fitted dose curve; in most records, active means well fitted curve in the direction sought with a large enough effect; inconclusive means small, poorly fitted or top-dose-only effect, or another doubt; inactive means no such curve, though single readings can be large; an effect the other way counts as inactive or inconclusive. Numbered stars: 1 amine (or outer) side, 2 acyl side, 3 side chain; on linkers, the order of the positions; unused ones are H or OH. Bridge positions count the residues as written; N and C are the ends. Square brackets hold non-standard residues; d marks the D form. Peptide text beside a SMILES is read from it. * marks the point of attachment. ξ: configuration not given here. ΔAla(Z-3-ureido) = NC(=O)N/C=C(\N)C(=O)O; X2 = NC1=NC(O)CC(C(N[*:1])C(=O)[*:2])N1; ξβ3hOrn = NCCCC(N)CC(=O)*; Dap = NC[CH](N)C(=O)O

Experiments:
[1] = molecular target: Ubiquitin carboxyl-terminal hydrolase 1 (Homo sapiens) (UniProt O94782); assay: Inhibitors of USP1/UAF1: Pilot qHTS (AID 504865); further: nearly all actives have a fitted effect of over 35% in size; further: potency means the concentration at half of the fitted maximal effect
Procedure, shortened: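 Kinetic fluorescence assay: 1nM USP1/UAF1, 15 min compound preincubation, then 150nM Ub-Rho; 480/540 nm.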

[2] = qHTS profiling for inhibitors of Plasmodium falciparum proliferation (AID 504749); further: nearly all actives have a fitted effect of over 60% in size; conditions: P. falciparum in erythrocytes, SYBR Green DNA, 72 h, at 28.7 µM (top of the series)
Procedure, shortened: (§1)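 P. falciparum-infected erythrocytes (0.3% parasitemia, 2.5% hematocrit final) were exposed to compounds for 72 h at 37 C in 5% CO2, then lysed with SYBR Green buffer overnight at room temperature; parasite DNA fluorescence was normalized to artemisinin and DMSO controls.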

AA1029 = assay: as above; conditions: P. falciparum in erythrocytes, SYBR Green DNA, 72 h; series mostly up to 28.7 µM
Procedure, shortened: as §1

ATS189 = assay: as above; conditions: P. falciparum in erythrocytes, SYBR Green DNA, 72 h; series mostly up to 28.7 µM
Procedure, shortened: as §1

CP185 = assay: as above; conditions: P. falciparum in erythrocytes, SYBR Green DNA, 72 h; series mostly up to 28.7 µM
Procedure, shortened: as §1

CP201 = assay: as above; conditions: P. falciparum in erythrocytes, SYBR Green DNA, 72 h; series mostly up to 28.7 µM
Procedure, shortened: as §1

CP238 = assay: as above; conditions: P. falciparum in erythrocytes, SYBR Green DNA, 72 h; series mostly up to 28.7 µM
Procedure, shortened: as §1

CP252 = assay: as above; conditions: P. falciparum in erythrocytes, SYBR Green DNA, 72 h; series mostly up to 28.7 µM
Procedure, shortened: as §1

CP265 = assay: as above; conditions: P. falciparum in erythrocytes, SYBR Green DNA, 72 h; series mostly up to 28.7 µM
Procedure, shortened: as §1

CP286 = assay: as above; conditions: P. falciparum in erythrocytes, SYBR Green DNA, 72 h; series mostly up to 28.7 µM
Procedure, shortened: as §1

CP305 = assay: as above; conditions: P. falciparum in erythrocytes, SYBR Green DNA, 72 h; series mostly up to 28.7 µM
Procedure, shortened: as §1

CP325 = assay: as above; conditions: P. falciparum in erythrocytes, SYBR Green DNA, 72 h; series mostly up to 28.7 µM
Procedure, shortened: as §1

FAB9 = assay: as above; conditions: P. falciparum in erythrocytes, SYBR Green DNA, 72 h; series mostly up to 28.7 µM
Procedure, shortened: as §1

PC15 = assay: as above; conditions: P. falciparum in erythrocytes, SYBR Green DNA, 72 h; series mostly up to 28.7 µM
Procedure, shortened: as §1

PC49 = assay: as above; conditions: P. falciparum in erythrocytes, SYBR Green DNA, 72 h; series mostly up to 28.7 µM
Procedure, shortened: as §1

[3] = molecular target: Cytochrome P450 3A4 (Homo sapiens) (UniProt P08684); assay: qHTS Assay for Inhibitors and Substrates of Cytochrome P450 3A4 (AID 884); further: nearly all actives have a fitted effect of over 50% in size; further: potency means the concentration at half of the fitted maximal effect
Procedure, shortened: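 20 nM human CYP3A4 with 25 uM Luciferin-PPXE (at KM) in 200 mM KPO4, preincubated 10 min with compound; NADPH regeneration started a 60 min RT reaction. Luciferin detected by luminescence, normalized to 57 uM ketoconazole as full inhibition.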

[4] = molecular target: DNA dC->dU-editing enzyme APOBEC-3G (Homo sapiens) (UniProt Q9HC16); assay: qHTS for inhibitors of Vif-A3G interactions: Validation (AID 588379)
Procedure, shortened: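 HeLa cells stably expressing Vif and A3G-eYFP, 700 cells/well, incubated overnight at 37 deg C, then exposed to compound overnight at 37 deg C. Inhibition of Vif-mediated degradation read as increased yellow fluorescence (Ex 488/Em 500-530) by laser-scanning cytometry.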

[5] = molecular target: Cytochrome P450 3A4 (Homo sapiens) (UniProt P08684); assay: qHTS Assay for Activators of Cytochrome P450 3A4 (AID 885); further: nearly all actives have a fitted effect of over 65% in size
Procedure, shortened: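 Human CYP3A4 (20 nM) with Luciferin-PPXE at 25 uM (its KM) in 200 mM KPO4; 10 min compound preincubation, then NADPH regeneration and 60 min reaction at RT. Luciferin read by luminescence; normalized to 57 uM ketoconazole full inhibition.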

Chain of Cytochrome P450 3A4 (Homo sapiens) (P08684 whole entry, looked up): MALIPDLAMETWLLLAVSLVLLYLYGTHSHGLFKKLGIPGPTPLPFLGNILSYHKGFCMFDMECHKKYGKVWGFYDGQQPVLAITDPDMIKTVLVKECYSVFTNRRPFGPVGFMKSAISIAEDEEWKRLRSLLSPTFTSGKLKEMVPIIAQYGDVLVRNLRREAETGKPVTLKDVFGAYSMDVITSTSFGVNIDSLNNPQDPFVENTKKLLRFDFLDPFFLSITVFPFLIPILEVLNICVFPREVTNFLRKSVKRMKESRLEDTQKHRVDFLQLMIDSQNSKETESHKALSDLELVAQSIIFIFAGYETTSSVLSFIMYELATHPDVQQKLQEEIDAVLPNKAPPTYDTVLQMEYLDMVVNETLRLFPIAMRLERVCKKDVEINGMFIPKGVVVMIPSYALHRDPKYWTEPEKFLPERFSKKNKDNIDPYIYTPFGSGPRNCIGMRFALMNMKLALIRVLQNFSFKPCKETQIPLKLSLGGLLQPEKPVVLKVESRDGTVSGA
Chain of DNA dC->dU-editing enzyme APOBEC-3G (Homo sapiens) (Q9HC16 whole entry, looked up): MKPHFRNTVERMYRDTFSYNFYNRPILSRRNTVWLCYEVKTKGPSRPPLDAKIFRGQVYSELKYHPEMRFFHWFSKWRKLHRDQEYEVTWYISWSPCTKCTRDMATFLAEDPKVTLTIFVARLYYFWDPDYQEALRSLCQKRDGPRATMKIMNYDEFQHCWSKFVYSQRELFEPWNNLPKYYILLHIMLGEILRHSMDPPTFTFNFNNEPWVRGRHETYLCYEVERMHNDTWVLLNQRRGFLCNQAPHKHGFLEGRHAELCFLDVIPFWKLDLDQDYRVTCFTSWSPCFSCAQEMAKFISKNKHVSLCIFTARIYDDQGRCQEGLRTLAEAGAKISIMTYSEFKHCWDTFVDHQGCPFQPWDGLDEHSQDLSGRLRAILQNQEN
Chain of Ubiquitin carboxyl-terminal hydrolase 1 (Homo sapiens) (O94782 whole entry, looked up): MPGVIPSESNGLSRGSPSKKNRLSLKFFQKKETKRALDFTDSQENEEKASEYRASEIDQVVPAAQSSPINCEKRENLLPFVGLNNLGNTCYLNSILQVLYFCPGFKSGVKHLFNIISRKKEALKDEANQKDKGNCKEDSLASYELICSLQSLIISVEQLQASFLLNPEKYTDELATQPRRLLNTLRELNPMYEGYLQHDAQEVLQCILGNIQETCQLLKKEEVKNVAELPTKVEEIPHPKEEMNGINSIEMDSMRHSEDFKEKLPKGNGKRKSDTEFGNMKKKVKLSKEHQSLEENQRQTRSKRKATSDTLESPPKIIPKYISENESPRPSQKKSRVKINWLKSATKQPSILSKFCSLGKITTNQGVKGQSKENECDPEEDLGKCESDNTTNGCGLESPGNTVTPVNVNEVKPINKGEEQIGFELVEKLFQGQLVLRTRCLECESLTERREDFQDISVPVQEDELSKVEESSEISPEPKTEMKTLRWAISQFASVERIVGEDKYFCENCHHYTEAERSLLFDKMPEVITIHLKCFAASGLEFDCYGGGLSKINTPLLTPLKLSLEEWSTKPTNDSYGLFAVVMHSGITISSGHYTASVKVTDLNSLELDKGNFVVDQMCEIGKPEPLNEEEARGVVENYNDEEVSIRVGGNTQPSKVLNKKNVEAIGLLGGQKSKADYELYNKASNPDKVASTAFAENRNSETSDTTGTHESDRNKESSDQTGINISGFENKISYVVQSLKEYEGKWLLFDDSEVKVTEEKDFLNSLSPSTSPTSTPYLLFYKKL

SMILES | Potency [1] | activity, negative = inhibition ([2]; parasite line A) [%] | activity, negative = inhibition ([2]; parasite line B) [%] | Potency (AA1029) | Potency (ATS189) | Potency (CP185) | Potency (CP201) | Potency (CP238) | Potency (CP252) | Potency (CP265) | Potency (CP286) | Potency (CP305) | Potency (CP325) | Potency (FAB9) | Potency (PC15) | Potency (PC49) | Potency [3] | Potency [4] | Potency [5]
CCC1NC(=O)C(NC(=O)c2ncccc2O)C(C)OC(=O)C(c2ccccc2)NC(=O)C2CC(=O)CCN2C(=O)C(Cc2ccccc2)N(C)C(=O)C2CCCN2C1=O (configuration not stated) | inactive | -20.9 | -28.7 | inactive | inactive | inactive | inactive | inactive | inactive | inactive | inactive | inactive | inactive | inactive | inactive | inactive |  |  | 
C[C@H]1[C@H]2CC[C@H]3C4CC=C5C[C@@H](N(C)C)CC[C@]5(C)C4CC[C@]23CN1C (some centres not stated) | inactive |  |  |  |  |  |  |  |  |  |  |  |  |  |  |  | inactive | inactive | 
COc1ccc2c(c1OC)C(Cc1ccccc1)N1CCc3cc4c(cc3C1=C2)OCO4 (configuration not stated) | 39.8 µM (active) |  |  |  |  |  |  |  |  |  |  |  |  |  |  |  | 0.199 µM (active) | inactive | 
NCCCC(N)CC(=O)NC1CNC(=O)C(C2CC(O)N=C(N)N2)NC(=O)/C(=C/NC(N)=O)NC(=O)C(CO)NC(=O)C(CO)NC1=O (stereo not drawn) (ξβ3hOrn-[Dap]SS[ΔAla(Z-3-ureido)][X2]; lactam 1-C; configuration not given here) | inactive | 5.91 | 6.39 | inactive | inactive | inactive | inactive | inactive | inactive | inactive | inactive | inactive | inactive | inactive | inactive | inactive |  |  | 
O=C(/C=C/c1ccc(O)cc1)c1cccs1 | inactive |  |  |  |  |  |  |  |  |  |  |  |  |  |  |  | 1.26 µM (active) | inactive | inactive
COc1ccc(-c2oc3cc(OC)ccc3c(=O)c2O)cc1 | inactive |  |  |  |  |  |  |  |  |  |  |  |  |  |  |  |  | inactive | 
CC(C)C[C@H](NC(=O)[C@@H](Cc1c[nH]c2ccccc12)NC(=O)[C@@H](Cc1ccc(O)cc1)NC(=O)[C@@H](CO)NC(=O)[C@@H](Cc1c[nH]c2ccccc12)NC(=O)C(Cc1cnc[nH]1)NC(=O)C1CCC(=O)N1)C(=O)N[C@@H](CCCN=C(N)N)C(=O)N1CCC[C@@H]1C(=O)NCC(N)=O (some centres not stated) | inactive | 17.3 | 2.16 | inactive | inactive | inactive | inactive | inactive | inactive | inactive | inactive | inactive | inactive | inactive | inactive | inactive |  |  | 
OC[C@H]1O[C@@H](OC[C@H]2O[C@@H](O)[C@H](O)[C@@H](O)[C@@H]2O)[C@H](O)[C@@H](O)[C@@H]1O | inactive |  |  |  |  |  |  |  |  |  |  |  |  |  |  |  |  | inactive | 
Cn1cc(O)nc1NC(=O)Nc1cccc(Cl)c1 | inactive | -22.2 | -22.3 | inactive | inactive | inactive | inactive | inactive | inactive | inactive | inactive | inactive | inactive | inactive | inactive | inactive |  |  | 
COc1cccc2c1C(=O)CC(c1ccccc1)O2 (configuration not stated) | inactive |  |  |  |  |  |  |  |  |  |  |  |  |  |  |  | inactive | inactive | 
CC(C)C(NC(=O)C(CC(=O)O)NC(=O)C(CCCCN)NC(=O)C(N)CCCN=C(N)N)C(=O)NC(Cc1ccc(O)cc1)C(=O)O (configuration not stated) (H-RKDVY-OH; configuration not given here) | inactive | 0.811 | 3.22 | inactive | inactive | inactive | inactive | inactive | inactive | inactive | inactive | inactive | inactive | inactive | inactive | inactive |  |  | 
CC(=O)OCC(=O)[C@@]1(O)CCC2C3CCC4=CC(=O)CC[C@]4(C)C3=CC[C@@]21C (some centres not stated) | inactive | 11 | 2.99 | inactive | inactive | inactive | inactive | inactive | inactive | inactive | inactive | inactive | inactive | inactive | inactive | inactive |  |  | 
O=C(/C=C/c1ccccc1)c1cccs1 | inactive |  |  |  |  |  |  |  |  |  |  |  |  |  |  |  |  | inactive | 
CC1(C)C(/C=C/C=C/C=C/C=C2\N(CCCCS(=O)(=O)O)c3ccc4ccccc4c3C2(C)C)=[N+](CCCCS(=O)(=O)[O-])c2ccc3ccccc3c21 | 31.6 µM (active) | 2.34 | 4.13 | inactive | inactive | inactive | inactive | inactive | inactive | inactive | inactive | inactive | inactive | inactive | inactive | inactive |  |  | 
CC(C)CC(NC(=O)C(COC(C)(C)C)NC(=O)C(Cc1ccc(O)cc1)NC(=O)C(CO)NC(=O)C(Cc1c[nH]c2ccccc12)NC(=O)C(Cc1cnc[nH]1)NC(=O)C1CCC(=O)N1)C(=O)NC(CCCN=C(N)N)C(=O)N1CCCC1C(=O)NNC(N)=O (configuration not stated) | inactive | 11.9 | 5.86 | inactive | inactive | inactive | inactive | inactive | inactive | inactive | inactive | inactive | inactive | inactive | inactive | inactive |  |  | 
